Biological target: MYCBPAP
Assay: pooled miR-30 sensor sort-seq; sequence = guide strand
Conditions: shRNA
Further: reference of the scale not given here.

Sequence | sensor-assay potency score (higher = more potent)
TTGTGCTTCTTGCTGTTGGGAC | -0.31
TGCAATTCTCTTAAAATCCTGG | -0.695
TATGACTTTCTTGTCATCCTTT | 0.0986
TAGATCAGAAACAGACTCCGAT | 0.675
TTTCTTGTCATCCTTTGCCTTG | -0.95
TCTCCTTGTAGGACATTGCTAA | -0.62
TTGTAGGACATTGCTAACAGGT | -0.808

Biological target: MYCL1
Assay: as above
Conditions: shRNA

Sequence | sensor-assay potency score (higher = more potent)
TCTTTTCTGCAACTGCTGCTGC | 0.0557
TTTCTCTGTAGCCATCCTCTTC | -0.97
TCATTCTCCGAGTCGCTTGGGC | -0.392
TTCTTCCAGATGTCCTCGCTGG | -0.137
ATAGTCGTAGAAATAGTGCTGG | 0.222
ATCAATTTCTTCATTCTCCGAG | 0.219
TCAATTTCTTCATTCTCCGAGT | 0.102
TTCTTTTCTGCAACTGCTGCTG | -0.121
TAGTCGTAGAAATAGTGCTGGT | -0.671
AATTCTTTTCTGCAACTGCTGC | -0.74
TTGCTTAGGATCACTACTTTGG | -0.448
TTAGGATCACTACTTTGGGGGC | -0.971

Biological target: MYH14
Assay: as above
Conditions: shRNA

Sequence | sensor-assay potency score (higher = more potent)
TGTCAGGATCTCGTATCGCTGC | -0.48
TCATCTGCCATCTCATCCCGGT | -0.0949
TTTCCGTCTTCCCAGCTCCAGA | -1.5
TTGTCATTCTTCACTGTCTTGG | -0.287
TTCCTCTGCCTCCTCGTCGGAT | -1.06
TTCACCTTGGTAAACAGCCGCC | -0.755
TTGGTGTTTTCCGTCTTCCCAG | -1.05
TCTGGTCTCTTGCTCTAGCTGC | -0.396
TTGAGGCGCAGAACCAGCCAGC | -0.999
TTGTAGTCGACCTTGCCCGCGT | -0.308
TAGAGCTGTCCCACTGTCCGGA | 0.0775
TAGTGGAGAACACTGAAGTCGG | -0.73

Biological target: MYL4
Assay: as above
Conditions: shRNA

Sequence | sensor-assay potency score (higher = more potent)
TCTATCTTTACACTCTTGGGGT | 0.0138
ATCTTCATCTCTCCAGTCGGGG | -0.885
TATCTTTACACTCTTGGGGTCA | -0.527
TCTTTGAACTCTTCAATCTGGT | -0.00801
AAGTCTATCTTTACACTCTTGG | -0.446
TCGGCAGTGAAGTCTATCTTTA | -1.13
TTGAACTCTTCAATCTGGTCGG | 0.391
TTTATTAACAGGGAGGGCCTGT | -0.299
TCTTCATCTCTCCAGTCGGGGT | -1.55
